The values that follow come from PubChem BioAssay (Tox21).

In test [1] the target is Thyrotropin-releasing hormone receptor (Homo sapiens) (UniProt P34981). As to the kind of experiment: qHTS assay to identify small molecule agonists of the thyrotropin-releasing hormone receptor (TRHR) signaling pathway (AID 1346891; calls by dose curve; note: series mostly up to about 58 µM). In a few lines: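 TRHR-expressing HEK293 cells were plated 18 h at 37 °C/5% CO2, loaded with calcium dye 2 h at 37 °C, then given compound in DMSO; fluorescence was read kinetically for 3 min at 1 s intervals.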
Chain of Thyrotropin-releasing hormone receptor (Homo sapiens) (P34981 whole entry, looked up): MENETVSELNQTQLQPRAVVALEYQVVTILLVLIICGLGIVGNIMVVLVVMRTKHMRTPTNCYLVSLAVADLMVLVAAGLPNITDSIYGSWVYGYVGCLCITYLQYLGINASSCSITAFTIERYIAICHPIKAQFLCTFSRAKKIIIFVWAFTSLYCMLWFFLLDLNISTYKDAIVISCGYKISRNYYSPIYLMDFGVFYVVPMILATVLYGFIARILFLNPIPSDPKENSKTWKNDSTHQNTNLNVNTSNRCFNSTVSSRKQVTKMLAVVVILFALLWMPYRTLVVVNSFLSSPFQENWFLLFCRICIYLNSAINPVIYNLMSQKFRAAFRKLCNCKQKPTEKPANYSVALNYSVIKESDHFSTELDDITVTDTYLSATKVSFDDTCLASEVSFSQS

The nature of test [2]: Caspase-3/7 induction in HepG2 cells by small molecules, qHTS assay (AID 1346978). Note: nearly all actives have a fitted effect of over 15% in size. Note: potency is the fitted concentration of half-maximal effect. The gist of the method:
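Wild-type HepG2 cells (2,000/well) were settled 5 h at 37 C, 5% CO2, then exposed to compounds in DMSO for 17 h. Caspase-3/7 activity was read by luminescence 30 min after adding Caspase-Glo 3/7 reagent at room temperature.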

Test [3] in a line: Caspase-3/7 induction in CHO-K1 cells by small molecules, qHTS cell viability counter screen (AID 1346979). Note: nearly all actives have a fitted effect of over 35% in size. Note: potency is the fitted concentration of half-maximal effect. In a few lines:
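Wild-type CHO-K1 cells were seeded at 1,500 per well, rested 5hr at 37 C, then exposed to compounds in DMSO. After 16hr, CellTiter-Fluor reagent was added and fluorescence read 1hr later as the viability measure.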

Test [4] in a line: Caspase-3/7 induction in CHO-K1 cells by small molecules, qHTS assay (AID 1346980). Note: nearly all actives have a fitted effect of over 15% in size. The gist of the method:
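Wild-type cells were seeded at 1,500 per well and settled 5 hr at 37 C, 5% CO2, then exposed to DMSO-dissolved compounds for 17 hr. Caspase-Glo 3/7 reagent was added, and luminescence was read after 30min at room temperature.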

Test [5] can be described thus: Caspase-3/7 induction in HepG2 cells by small molecules, qHTS cell viability counter screen (AID 1346981). Note: nearly all actives have a fitted effect of over 30% in size. Note: potency is the fitted concentration of half-maximal effect. The gist of the method: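 Wild-type HepG2 cells, 2,000/well, settled 5 hr at 37 C, 5% CO2 before compound addition. Viability read by CellTiter-Fluor fluorescence, reagent added after 16 hr compound exposure, then 1 hr at 37C, in the same wells as the caspase read.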

Test [6] has as its target Nuclear receptor subfamily 1 group I member 2 (Homo sapiens) (UniProt O75469). The test can be described thus: Human pregnane X receptor (PXR) small molecule agonists, qHTS assay (AID 1346982). Note: nearly all actives have a fitted effect of over 35% in size. Note: potency is the fitted concentration of half-maximal effect. The gist of the method: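 PXR-Luc HepG2 reporter cells (CYP3A4-driven luciferase) in 5% charcoal-stripped FBS medium, plated 5 h before compound addition, then treated 24 h at 37C. Luciferase read by ONE-Glo luminescence after 30 min at room temperature.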

Test [7] concerns the target Cytochrome P450 2D6 (Homo sapiens) (UniProt P10635). The test can be described thus: Cytochrome P450 Family 2 Subfamily D Member 6 (CYP2D6) small molecule antagonists: luciferase reporter qHTS assay (AID 1671196). Note: nearly all actives have a fitted effect of over 50% in size. Note: potency is the fitted concentration of half-maximal effect. The gist of the method: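 Cell-free P450-Glo system: CYP2D6 with proluciferin substrate was pre-incubated with compound for 10 min, then reacted with NADPH regeneration for 1 h at room temperature. Luciferin product was detected after 20 min, and data were reported as relative luminescence units.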

A short description of test [8]: Human pregnane X receptor (PXR) small molecule agonists, qHTS cell viability counter screen (AID 1346977). Note: nearly all actives have a fitted effect of over 50% in size. Note: potency is the fitted concentration of half-maximal effect. In a few lines:
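PXR-Luc HepG2 cells in medium with 5% charcoal-stripped FBS were pre-incubated 5hr, then exposed to compounds for 24hr at 37C. Viability was read in the same wells by CellTiter-Fluor fluorescence, reagent added after 23hr with a 1hr incubation.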

For test [9], the target named is Nuclear receptor subfamily 1 group I member 2 (Rattus norvegicus) (UniProt Q9R1A7). The test can be described thus: Rat pregnane X receptor (rPXR) activation by small molecules, qHTS assay (AID 1346983). Note: nearly all actives have a fitted effect of over 20% in size. As to conditions: rPXR luciferase reporter cells, One-Glo luminescence, 24 h; max activation: stronger effect = higher value. In a few lines: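 Cell-based rPXR luciferase reporter assay, 2,000 cells per well, rested 5hr at 37 C before compound addition in DMSO, then 24 hr at 37 C. One-Glo reagent was added and luminescence read after 30 min at room temperature.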
Chain of Nuclear receptor subfamily 1 group I member 2 (Rattus norvegicus) (Q9R1A7 whole entry, looked up): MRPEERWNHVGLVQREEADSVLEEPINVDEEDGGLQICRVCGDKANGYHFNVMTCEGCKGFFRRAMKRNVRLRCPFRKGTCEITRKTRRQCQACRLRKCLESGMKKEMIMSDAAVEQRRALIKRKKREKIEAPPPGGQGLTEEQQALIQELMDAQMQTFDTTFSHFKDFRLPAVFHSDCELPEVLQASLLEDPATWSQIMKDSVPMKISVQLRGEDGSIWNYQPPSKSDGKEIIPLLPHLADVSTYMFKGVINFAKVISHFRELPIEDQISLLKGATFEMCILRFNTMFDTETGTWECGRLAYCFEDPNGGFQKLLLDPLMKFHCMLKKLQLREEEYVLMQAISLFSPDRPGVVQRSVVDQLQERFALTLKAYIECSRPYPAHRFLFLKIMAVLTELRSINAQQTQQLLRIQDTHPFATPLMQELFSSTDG

In test [10] the target is Nuclear receptor subfamily 1 group I member 2 (Homo sapiens) (UniProt O75469). The test can be described thus: Human pregnane X receptor (PXR) activation by small molecules, qHTS assay (AID 1346985). Note: nearly all actives have a fitted effect of over 40% in size. Note: potency is the fitted concentration of half-maximal effect. In a few lines: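 DPX-2 cells (HepG2 co-transfected with a PXR response element and a CYP3A4-promoter luciferase construct) were seeded at 2,000 per well, rested 5 hr at 37C, then exposed to DMSO-dissolved compounds for 24 hr. Activation was read as luciferase luminescence.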
Chain of Nuclear receptor subfamily 1 group I member 2 (Homo sapiens) (O75469 whole entry, looked up): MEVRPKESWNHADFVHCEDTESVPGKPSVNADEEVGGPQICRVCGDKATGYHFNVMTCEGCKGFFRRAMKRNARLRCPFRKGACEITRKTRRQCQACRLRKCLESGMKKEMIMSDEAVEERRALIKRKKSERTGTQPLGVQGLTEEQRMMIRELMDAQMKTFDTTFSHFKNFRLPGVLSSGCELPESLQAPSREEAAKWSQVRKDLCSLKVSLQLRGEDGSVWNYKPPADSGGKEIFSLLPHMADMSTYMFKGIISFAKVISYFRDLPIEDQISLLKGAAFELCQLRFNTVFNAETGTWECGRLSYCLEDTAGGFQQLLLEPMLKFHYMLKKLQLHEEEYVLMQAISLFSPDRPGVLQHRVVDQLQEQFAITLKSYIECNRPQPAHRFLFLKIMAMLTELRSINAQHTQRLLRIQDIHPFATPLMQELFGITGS

Structures are written as SMILES. Values joined by “and” are separate entries in the source; they are usually repeats but may differ in a detail not shown here. Equal entries are not always repeated. Records with an inconclusive call do not appear. A structure can be active in one record and inactive in another. Active and inactive are the calls of the source. Unless noted, calls come from the whole dose curve; as a rule, active = well fitted curve in the direction sought with a large enough effect in the repeat runs; inconclusive = weak or mixed curves; inactive = no such curve, though single readings can be large; an effect the other way counts as inactive or inconclusive.
% is set by controls: 0 for no effect and ±100 for the full control effect.

Chain of Cytochrome P450 2D6 (Homo sapiens) (P10635 whole entry, looked up): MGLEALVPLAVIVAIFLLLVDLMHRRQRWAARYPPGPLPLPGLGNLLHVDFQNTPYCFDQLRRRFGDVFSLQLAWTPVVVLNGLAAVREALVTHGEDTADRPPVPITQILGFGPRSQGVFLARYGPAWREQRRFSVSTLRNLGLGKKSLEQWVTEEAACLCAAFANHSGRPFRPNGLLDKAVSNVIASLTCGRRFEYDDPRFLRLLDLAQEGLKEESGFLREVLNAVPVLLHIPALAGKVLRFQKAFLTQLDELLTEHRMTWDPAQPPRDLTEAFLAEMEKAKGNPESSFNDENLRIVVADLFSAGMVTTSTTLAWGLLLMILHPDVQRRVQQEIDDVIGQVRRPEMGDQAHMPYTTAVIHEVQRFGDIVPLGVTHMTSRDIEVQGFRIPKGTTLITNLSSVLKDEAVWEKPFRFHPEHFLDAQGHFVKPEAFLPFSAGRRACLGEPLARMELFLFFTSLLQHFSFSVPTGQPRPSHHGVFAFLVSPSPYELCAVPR

In the case of `Cn1cnc([N+](=O)[O-])c1Sc1ncnc2nc[nH]c12`, the Potency result in test [1], in [2], in test [4] and in [6] was “inactive” throughout. The Potency in [3] is 51.1 µM (active); in [5], 48.2 µM (active); in [7], 44.5 µM (active) and inactive.
With `Cc1c(C(N)=O)cc([N+](=O)[O-])cc1[N+](=O)[O-]`, the Potency result in test [8], in test [2], in test [3], in [4], in test [5] and in [6] was “inactive” throughout. Moreover, the Potency entry in test [10] and in [7] was “inactive” throughout. For the same compound, the max activation in test [9] is 0.724% (inactive).
`CC(C)OC(=O)C(C)(C)Oc1ccc(C(=O)c2ccc(Cl)cc2)cc1`: the Potency entry in test [8], in test [2], in [4], in test [5] and in [7] was “inactive” throughout. Further, the Potency in test [3] was 54.5 µM (active); in test [6], 27.3 µM (active).
With `COc1ccccc1/C=C/C=O`, the Potency entry in [8], in test [2], in test [4], in test [5] and in test [7] was “inactive” throughout.
As to `Cc1cccc(C(=O)O)c1`, the Potency in [8] is 14.1 µM (active); in [2], 13.5 µM (active) and inactive; in test [3], 3.4 µM (active) and inactive; in test [6] it was 9.57 µM (active) and inactive. Besides, the Potency entry in [4] and in test [7] was “inactive” each time.
For the compound `O=C(c1ccc(OCCN2CCCCC2)cc1)c1c(-c2ccc(O)cc2)sc2cc(O)ccc12`, the Potency in test [8] is 21.7 µM (active) and 24.3 µM (active) and 23.7 µM (active); in test [2], 68.7 µM (active) and inactive; in test [3], 54.5 µM (active) and 61.1 µM (active) and 26.6 µM (active); in test [5] it was 61.2 µM (active) and 61.1 µM (active). Besides, the Potency result in test [4] was “inactive”.
Turning to `Nc1ccccc1N`, the Potency result in [1] and in [4] was “inactive” each time. The Potency in test [2] is 2.22 µM (active) and 9.41 µM (active); in test [3] it was “inactive and 47.2 µM (active)”; in test [5], 15 µM (active); in test [6] it was 1.76 µM (active) and 7.7 µM (active); in [7], 36.4 µM (active) and 7.31 µM (active).
On to `CC(C)OB(OC(C)C)OC(C)C`, for which the Potency result in test [8], in test [2], in test [3], in test [4], in [5] and in test [6] was “inactive” each time. Further, the Potency result in [7] is “inactive”.
As for `Cc1cccc(N(C)C(=S)Oc2ccc3ccccc3c2)c1`, the Potency result in test [8], in [2], in test [3], in [4], in test [5] and in [7] was “inactive” in each case. The Potency in test [6] was 17.2 µM (active) and 11.9 µM (active); in [10] it was 8.91 µM (active). In [9], the max activation is 2.58% (inactive).
On to `Nc1ccc(S(=O)(=O)Nc2cnc3ccccc3n2)cc1`, for which the Potency entry in [8], in [2], in test [3], in test [4], in test [5] and in test [6] was “inactive” in each case. Also, the Potency result in [10] and in [7] was “inactive” each time. In [9], the max activation is 6.27% (inactive).
Take `S=C(NC1CCCCC1)NC1CCCCC1`: the Potency result in test [8], in test [2], in test [4] and in [5] was “inactive” in each case. Besides, the Potency was 60 µM (active) and 43.3 µM (active) in [3]; 26.8 µM (active) and 19.3 µM (active) in [6]; 31.1 µM (active) and 22.4 µM (active) in test [7].
For `c1ccc(Nc2ccccc2)cc1`, the Potency entry in test [8], in [2], in [3], in test [4], in test [5] and in test [7] was “inactive” each time. Also, the Potency in test [6] is 61.1 µM (active) and inactive.
Take `CC(C)=CCC/C(C)=C\CO`: the Potency entry in [8], in [2], in test [3], in [4] and in [5] was “inactive” in each case.
In the case of `NC=O`, the Potency result in test [8], in test [2], in test [3], in test [4], in test [5] and in test [6] was “inactive” in each case. The Potency result in [7] was “inactive”.
As to `CN(C)CCN(Cc1cccs1)c1ccccn1`, the Potency result in test [8], in [2], in [3], in test [4], in test [5] and in [10] was “inactive” in each case. Besides, the Potency in test [6] is 20 µM (active) and inactive. Moreover, in [9], the max activation is -1.17% (inactive).
On to `O=C(Nc1ccc(Cl)cc1)Nc1ccc(Cl)c(Cl)c1`, for which the Potency in test [8] was 7.08 µM (active) and 12.2 µM (active) and 13.3 µM (active); in test [3], 19.2 µM (active) and 17.2 µM (active) and 18.8 µM (active); in test [6], 7.66 µM (active). Besides, the Potency entry in test [2], in [4], in test [10] and in test [7] was “inactive” throughout. The max activation in test [9] is -13.1% (inactive).
